Our source for the Potency values is PubChem BioAssay (NCATS).

Assay [1] can be described thus: qHTS Screen of the MIPE 4.0 Collection Against Ewings Sarcoma (TC71) (AID 1259253). Also: nearly all actives have a fitted effect of over 40% in size. Put shortly: (§1)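 Here, cells in 5% FBS RPMI were exposed for two days (48 h) to compound dilutions added four hours after plating. ATP-based CellTiter-Glo luminescence measured viability, normalized to vehicle and no-cell blanks.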
On the technique in general: In qHTS, concentration-response curves come from the screen itself.

Assay [2] is described as follows: qHTS Screen of the MIPE 4.0 Collection Against Ewings Sarcoma (EW8) (AID 1259255). Also: nearly all actives have a fitted effect of over 35% in size. In short, it runs like this:
as §1

Assay [3] can be described thus: qHTS Screen of the MIPE 4.0 Collection Against Ewings Sarcoma (TC32) (AID 1259256). Also: nearly all actives have a fitted effect of over 45% in size. In short, it runs like this:
as §1

Molecules are shown by their SMILES. Inconclusive results are not listed. Active and inactive are the calls of the source. Calls follow the shape of the dose curve; as a rule, active = well fitted inhibition curve with a large enough effect; inconclusive = small, poorly fitted or top-dose-only effect; inactive = no such curve, though single readings can be large or run the other way.
Potency is read from the fitted curve at half-maximal effect.

As to `NC(=O)c1noc([C@H](CCCC2CCCCC2)CC(=O)NO)n1`, the Potency in assay [1] is 26.4 µM (active); in assay [2], 18.7 µM (active).

Take `CC(C)(OCc1nn(Cc2ccccc2)c2ccccc12)C(=O)O`: the Potency in assay [1] was 7.43 µM (active). In assay [2], the Potency result is “inactive”.

As for `CCC(=C(c1ccc(O)cc1)c1ccc(OCCNC)cc1)c1ccccc1`, the values for the Potency in assay [1], in assay [2] and in assay [3] were 20.9 µM (active), 26.4 µM (active) and 23.5 µM (active), respectively.

Take `CC(C)C[C@@H](N)[C@H](O)C(=O)N[C@H](C(=O)N[C@H](C(=O)N[C@@H](CC(=O)O)C(=O)O)C(C)C)C(C)C`: the Potency in assay [1] is 18.7 µM (active). The Potency entry in assay [2] is “inactive”.

Turning to `C[C@@H]1[C@H](O)[C@@H](C)C=CC=CC=CC=CC=CC=CC=C[C@H](O[C@@H]2O[C@H](C)[C@H](O)[C@H](N)[C@@H]2O)C[C@@H]2O[C@](O)(C[C@@H](O)C[C@@H](O)[C@H](O)CC[C@@H](O)C[C@@H](O)CC(=O)O[C@H]1C)C[C@H](O)[C@@H]2C(=O)O`, the figures for the Potency in assay [1], in assay [2] and in assay [3] were 0.372 µM (active), 1.18 µM (active) and 0.743 µM (active), respectively.

With `NC(N)=Nc1nc(CSCCC(N)=NS(N)(=O)=O)cs1`, the Potency in assay [1] was 18.7 µM (active). Besides, the Potency entry in assay [2] is “inactive”.

As to `c1ccc(-c2oc3ncnc(NC[C@@H]4CCCO4)c3c2-c2ccccc2)cc1`, the results for the Potency in assay [1], in assay [2] and in assay [3] were 23.5 µM (active), 18.7 µM (active) and 20.9 µM (active), respectively.

In the case of `CC[C@@H]([C@H](C)O)n1ncn(-c2ccc(N3CCN(c4ccc(OCC5CO[C@@](Cn6cncn6)(c6ccc(F)cc6F)C5)cc4)CC3)cc2)c1=O` (stereo partly drawn), the Potency entry in assay [1] and in assay [2] was “inactive” throughout.

As to `CC(C)=CCCC(C)=CCCC(C)=CCCC(C)=CCCC(C)=CCCC(C)=CCCC(C)=CCCC(C)=CCCC(C)=CCO`, the Potency result in assay [1] and in assay [2] was “inactive” in each case.

Turning to `O=C(c1ccc(C(=O)N2CCC(N3CCCC3)CC2)c(Nc2ccccc2)c1)N1CCC(N2CCCC2)CC1`, the Potency in assay [1] was 7.43 µM (active); in assay [2], 6.62 µM (active).

Consider `COc1cc2c(cc1Cc1cccc(Cl)c1F)c(=O)c(C(=O)O)cn2[C@H](CO)C(C)C`, for which the Potency in assay [1] was 20.9 µM (active); in assay [2], 23.5 µM (active).

Consider `CN1N=C(N)c2cn([C@@H]3O[C@H](COP(=O)(O)O)[C@@H](O)[C@@H]3O)c3ncnc1c23`, for which the Potency is 7.43 µM (active) in assay [1], 13.2 µM (active) in assay [2] and 2.64 µM (active) in assay [3].

`CN(C)S(=O)(=O)c1ccc2c(c1)C(=Cc1cc3c([nH]1)CCCC3)C(=O)N2`: the values for the Potency in assay [1], in assay [2] and in assay [3] were 9.35 µM (active), 8.33 µM (active) and 3.72 µM (active), respectively.

As to `CN(CC=CC#CC(C)(C)C)Cc1cccc2ccccc12`, the Potency result in assay [1] and in assay [2] was “inactive” in each case.

Take `C[C@H]1[C@H](O)O[C@@H]2O[C@@]3(C)CC[C@@H]4[C@H](C)CC[C@@H]1[C@@]24OO3`: the Potency in assay [1] is 1.48 µM (active); in assay [2], 1.66 µM (active).

As to `COc1cc2nc(-c3cc(F)ccc3O)nc(N[C@@H]3CNC[C@@H]3C(C)(C)O)c2cc1OC`, the Potency in assay [1] is 20.9 µM (active); in assay [2], 23.5 µM (active).

As for `CCCCCCOC(=O)N=C(N)c1ccc(NCc2nc3cc(C(=O)N(CCC(=O)OCC)c4ccccn4)ccc3n2C)cc1`, the Potency in assay [1] is 20.9 µM (active); in assay [2], 8.33 µM (active); in assay [3], 7.43 µM (active).

As for `O=C(Nc1ncc(SCCN2CCCC2)s1)[C@]1(c2ccc(S(=O)(=O)C3CC3)cc2)C[C@@H]1C1CCCCC1`, the values for the Potency in assay [1] and in assay [2] were 23.5 µM (active) and 13.2 µM (active), respectively.

`COc1cc(CNC(=O)CCCCC=CC(C)C)ccc1O`: the Potency is 16.6 µM (active) in assay [1] and 6.62 µM (active) in assay [2].

Take `CCCCC(F)(F)[C@@]1(O)CC[C@H]2[C@H](CC(=O)[C@@H]2CCCCCCC(=O)O)O1`: the figures for the Potency in assay [1], in assay [2] and in assay [3] were 2.96 µM (active), 3.32 µM (active) and 2.96 µM (active), respectively.

With `O=C1NC(=O)C(=Cc2ccc(-c3ccc(F)cc3O)o2)S1`, the Potency in assay [1] is 23.5 µM (active); in assay [2], 18.7 µM (active); in assay [3], 23.5 µM (active).

On to `NCc1c[nH]c(=S)n1[C@H]1CCc2c(F)cc(F)cc2C1`, for which the values for the Potency in assay [1], in assay [2] and in assay [3] were 20.9 µM (active), 23.5 µM (active) and 23.5 µM (active), respectively.

As to `O=C(O)C1=CO[C@@H](O[C@@H]2O[C@H](CO)[C@H](O)[C@H](O)[C@H]2O)[C@@H]2C(CO)=CC[C@H]12`, the Potency in assay [1] is 16.6 µM (active). Also, the Potency result in assay [2] and in assay [3] was “inactive” in each case.

In the case of `C#CCN(C)CC1=Cc2ccccc2Oc2ccccc21`, the Potency result in assay [1] and in assay [2] was “inactive” in each case.

As for `CCCCC(C=O)NC(=O)C(CC(C)C)NC(=O)OCc1ccccc1` (stereo not drawn), the Potency result in assay [1] and in assay [3] was “inactive” each time. Also, the Potency in assay [2] was 11.8 µM (active).

Consider `CCCC1OC2C[C@@H]3[C@H]4CCC5=CC(=O)C=C[C@]5(C)[C@H]4C(O)C[C@]3(C)[C@]2(C(=O)CO)O1` (stereo partly drawn), for which the Potency was 13.2 µM (active) in assay [1] and 18.7 µM (active) in assay [2].
